According to PubChem BioAssay AID1159580 (chemical genetic matrix, 2015):
“And” between values parts separate entries of the source, which are not always exact repeats. Identical values can stand only once. Out of some 5,500 compounds screened, about 2,000 (36%) were called active. About 18% were inconclusive and are not listed. No stated cut-off is given here; in the data, active means normalized growth mostly below about 0.91 (no sharp cut-off); inconclusive means no clear call, values can overlap the other calls; inactive means mostly above about 0.92. This is one part of the list.

Assay: chemical genetic growth profiling, strain panel (AID 1159580);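 further: tested at 20 µM; growth read once vehicle control cultures reached saturation at 30 °C; 1 = growth at the plate median or of vehicle wells; lower values mean less growth of the strain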
Details: S. cerevisiae deletion strains, growth OD

Measured: normalized growth

CC1(C)O[C@@H]2CC3C4C[C@H](F)C5=CC(=O)C=CC5(C)C4C(O)CC3(C)[C@]2(C(=O)CO)O1 (stereo partly drawn)
inactive: locus YAL013W, strain DEP1, active compounds read low 1.02 | locus YAL021C, strain ccr4, active compounds read low 1 | locus YAL026C, strain drs2, active compounds read low 0.993 | locus YAL030W, strain snc1, active compounds read low 0.992 | locus YBL061C, strain skt5, active compounds read low 0.979 | locus YBR009C, strain hhf1, active compounds read low 1.01 | locus YBR021W, strain FUR4, active compounds read low 1.02 | locus YBR023C, strain chs3, active compounds read low 0.987 | locus YBR171W, strain sec66, active compounds read low 0.985 | locus YBR229C, strain ROT2, active compounds read low 1.02 | locus YBR231C, strain swc5, active compounds read low 1 | locus YBR279W, strain paf1, active compounds read low 0.976 | locus YCL011C, strain gbp2, active compounds read low 0.982 | locus YCL016C, strain dcc1, active compounds read low 0.96 | locus YCL029C, strain bik1, active compounds read low 0.989 | locus YCL069W, strain vba3, active compounds read low 0.995 | locus YCR088W, strain abp1, active compounds read low 0.992 | locus YDL005C, strain med2, active compounds read low 0.973 | locus YDL035C, strain GPR1, active compounds read low 1.02 | locus YDL040C, strain nat1, active compounds read low 0.983 | locus YDL074C, strain BRE1, active compounds read low 1.04 | locus YDL101C, strain DUN1, active compounds read low 1.02 | locus YDL134C, strain PPH21, active compounds read low 1.02 | locus YDL185W, strain tfp1, active compounds read low 0.991 | locus YDL192W, strain arf1, active compounds read low 1.01 | locus YDR001C, strain nth1, active compounds read low 0.983 | locus YDR069C, strain doa4, active compounds read low 1 | locus YDR101C, strain arx1, active compounds read low 1 | locus YDR137W, strain rgp1, active compounds read low 1 | locus YDR159W, strain sac3, active compounds read low 0.982 | locus YDR162C, strain NBP2, active compounds read low 1.01 | locus YDR195W, strain ref2 0.997 | locus YDR297W, strain sur2, active compounds read low 1 | locus YDR318W, strain mcm21, active compounds read low 0.996 | locus YDR334W, strain swr1, active compounds read low 0.985 | locus YDR335W, strain msn5, active compounds read low 0.975 | locus YDR388W, active compounds read low 0.99 | locus YDR392W, strain spt3, active compounds read low 0.917 | locus YDR502C, strain sam2, active compounds read low 0.991 | locus YEL003W, strain gim4, active compounds read low 1.02 | locus YEL037C, strain rad23, active compounds read low 0.979 | locus YEL061C, strain CIN8 (second series), active compounds read low 0.987 | locus YEL061C, strain CIN8, active compounds read low 1.01 | locus YER015W, strain faa2, active compounds read low 0.996 | locus YER016W, strain bim1, active compounds read low 0.971 | locus YER110C, active compounds read low 0.988 | locus YER111C, strain swi4, active compounds read low 0.975 | locus YER155C, strain BEM2 (second series), active compounds read low 1.01 | locus YER155C, strain BEM2, active compounds read low 1.01 | locus YER167W, strain BCK2, active compounds read low 1.01 | locus YFR010W, strain ubp6, active compounds read low 1.01 | locus YGL078C, strain dbp3, active compounds read low 0.979 | locus YGL086W, strain mad1, active compounds read low 1.01 | locus YGL167C, strain pmr1, active compounds read low 0.996 | locus YGL173C, strain kem1, active compounds read low 1 | locus YGL227W, strain vid30, active compounds read low 0.988 | locus YGL240W, strain doc1, active compounds read low 1.02 | locus YGL248W, strain PDE1, active compounds read low 1.03 | locus YGL253W, strain hxk2, active compounds read low 0.959 | locus YGR135W, strain pre9, active compounds read low 0.98 | locus YGR252W, strain gcn5, active compounds read low 0.984 | locus YHR013C, strain ard1, active compounds read low 0.957 | locus YHR027C, strain rpn1, active compounds read low 0.99 | locus YHR030C, strain SLT2, active compounds read low 1.01 and 1.02 | locus YHR079C, strain IRE1 (second series), active compounds read low 0.99 | locus YHR079C, strain IRE1, active compounds read low 1.02 | locus YHR094C, strain hxt1, active compounds read low 0.98 | locus YHR129C, strain ARP1, active compounds read low 1.02 | locus YHR142W, strain chs7, active compounds read low 0.941 | locus YHR200W, strain rpn10, active compounds read low 0.998 | locus YIL066C, strain RNR3, active compounds read low 1.02 | locus YIL073C, strain SPO22, active compounds read low 0.999 | locus YIL125W, strain kgd1, active compounds read low 0.99 | locus YIR030C, strain dcg1, active compounds read low 0.998 | locus YJL092W, strain hpr5, active compounds read low 1 | locus YJL095W, strain BCK1 (second series), active compounds read low 0.978 | locus YJL095W, strain BCK1, active compounds read low 1.04 and 1.03 | locus YJL115W, strain asf1, active compounds read low 0.974 | locus YJL129C, strain trk1, active compounds read low 0.953 | locus YJL134W, strain LCB3, active compounds read low 1.01 | locus YJL154C, strain vps35, active compounds read low 0.976 | locus YJL164C, strain tpk1, active compounds read low 0.972 | locus YJL166W, strain qcr8, active compounds read low 1.02 | locus YJL168C, strain set2, active compounds read low 0.993 | locus YJL187C, strain SWE1 (second series), active compounds read low 1.02 | locus YJR043C, strain POL32, active compounds read low 1.02 | locus YJR066W, strain TOR1, active compounds read low 0.954 | locus YJR075W, strain HOC1, active compounds read low 1.03
